# Assay results as given in publication PMC11062922 (Nature Chemical Biology, 2023).
# Read-outs that look alike come from different tables or passages of the source.
# What was measured:
# Design in all cases: species or system human, MV4-11 + K-562 + COLO205 + SK-N-BE2 + OVCAR-8
# LATS1 = settings: read-out: apparent Kd, n = 1
# MARK4 = settings: read-out: apparent Kd, n = 1
# PRKD2 = settings: read-out: apparent Kd, n = 1
# PRKD3 = settings: read-out: apparent Kd, n = 1
# PRKCD = settings: read-out: apparent Kd; compound concentrations:100 nM and 1000 nM (sheet 'Samples'); n = 1
# PTK2 = settings: read-out: apparent Kd, compound concentrations: 100 nM and 1000 nM (sheet 'Samples'), n = 1
# CDK7 = settings: read-out: apparent Kd, compound concentrations: 100 nM and 1000 nM (sheet 'Samples'), n = 1
# ERCC2 = settings: read-out: apparent Kd, compound concentrations: 100 nM and 1000 nM (sheet 'Samples'), n = 1
# FER = settings: read-out: apparent Kd, compound concentrations: 100 nM and 1000 nM (sheet 'Samples'), n = 1
# PIP4K2C = settings: read-out: apparent Kd; compound concentrations: 100 nM and 1000 nM (sheet 'Samples'), CATDS: 1.61438790686462E-2; n = 1
# PLK4 = settings: read-out: apparent Kd, compound concentrations: 100 nM and 1000 nM (sheet 'Samples'), n = 1
# PRKAA1 = settings: read-out: apparent Kd; compound concentrations: 100 nM and 1000 nM (sheet 'Samples'), CATDS: 2.1062710392343101E-2; n = 1
# PRKAG1 = settings: read-out: apparent Kd, compound concentrations: 100 nM and 1000 nM (sheet 'Samples'), n = 1
# PTK2B = settings: read-out: apparent Kd, compound concentrations: 100 nM and 1000 nM (sheet 'Samples'), n = 1
# RPS6KA6 = settings: read-out: apparent Kd, n = 1
# MYLK3 = settings: read-out: apparent Kd, n = 1
# CDKL5 = settings: read-out: apparent Kd, n = 1
# DYRK1A = settings: read-out: apparent Kd, n = 1
# STK10 = settings: read-out: apparent Kd; compound concentrations:100 nM and 1000 nM (sheet 'Samples'); n = 1
# PRKCQ = settings: read-out: apparent Kd; compound concentrations:100 nM and 1000 nM (sheet 'Samples'); n = 1
# [1] = compound concentrations:100 nM and 1000 nM (sheet 'Samples')
smiles,measurement,setting,value
COc1cccc(C2=C(c3c(C)n(C)c4ccccc34)C(=O)NC2=O)c1 [RO3300167-000],potency estimated from few doses,"LATS1; compound concentrations: 100 nM and 1000 nM (sheet 'Samples'), CATDS: 7.6284475672850502E-2",1.7 µM
same,potency estimated from few doses,"MARK4; compound concentrations: 100 nM and 1000 nM (sheet 'Samples'), CATDS: 8.0513919134026293E-2",1.48 µM
same,potency estimated from few doses,"PRKD2; compound concentrations: 100 nM and 1000 nM (sheet 'Samples'), CATDS: 8.0855416148342393E-2",1.47 µM
same,potency estimated from few doses,"PRKD3; compound concentrations: 100 nM and 1000 nM (sheet 'Samples'), CATDS: 7.4607672697658597E-2",1.8 µM
Cl.Cl.NC[C@H](CC1CCCCC1)NC(=O)c1ccc(-c2ccnc3[nH]ccc23)s1.NC[C@H](CC1CCCCC1)NC(=O)c1ccc(-c2ccnc3[nH]ccc23)s1 [GSK1581428A],potency estimated from few doses,LATS1; [1],1.12 µM
same,potency estimated from few doses,PRKCD,0.719 µM
CCC(CC)(CC)n1cnc2c(N)ncnc21 [SKF-97620],potency estimated from few doses,PTK2; CATDS: 2.8719302746770599E-2,1.14 µM
Cl.Cn1c(=O)c(Cc2ccccc2F)cc2cnc(NC3CCOCC3)nc21 [RO3305377-001],potency estimated from few doses,CDK7; CATDS: 3.4029245989281497E-2,0.38 µM
same,potency estimated from few doses,ERCC2; CATDS: 3.95504986982557E-2,0.299 µM
same,potency estimated from few doses,FER; CATDS: 3.5160978159500297E-2,0.361 µM
same,potency estimated from few doses,PIP4K2C,2.17 µM
same,potency estimated from few doses,PLK4; CATDS: 2.6104796567006299E-2,0.613 µM
same,potency estimated from few doses,PRKAA1,0.98 µM
same,potency estimated from few doses,PRKAG1; CATDS: 2.2977618233773301E-2,0.801 µM
same,potency estimated from few doses,PTK2B; CATDS: 3.3520584845693903E-2,0.39 µM
same,potency estimated from few doses,PTK2; CATDS: 2.57578339913308E-2,0.63 µM
same,potency estimated from few doses,"RPS6KA6; compound concentrations: 100 nM and 1000 nM (sheet 'Samples'), CATDS: 2.9562664752210699E-2",0.485 µM
Cn1cc(C2=C(c3ccc(OC[C@@H](O)CO)cc3)C(=O)NC2=O)c2ccccc21 [RO3208546-000],potency estimated from few doses,CDK7; CATDS: 4.6127698813653598E-2,0.768 µM
same,potency estimated from few doses,ERCC2; CATDS: 5.3996089618989399E-2,0.559 µM
same,potency estimated from few doses,FER; CATDS: 5.24891250459407E-2,0.59 µM
same,potency estimated from few doses,PRKAG1; CATDS: 4.3402383935848998E-2,0.879 µM
same,potency estimated from few doses,PTK2B; CATDS: 4.1151087302781601E-2,0.996 µM
same,potency estimated from few doses,PTK2; CATDS: 4.2596941934388698E-2,0.918 µM
same,potency estimated from few doses,"RPS6KA6; compound concentrations: 100 nM and 1000 nM (sheet 'Samples'), CATDS: 5.0913712031047997E-2",0.626 µM
O=C1N=C(N[C@H](CO)c2ccccc2)S/C1=C\c1ccc2ncccc2c1 [RO4554339-000],potency estimated from few doses,"MYLK3; compound concentrations: 100 nM and 1000 nM (sheet 'Samples'), CATDS: 0.15441229792148201",0.303 µM
same,potency estimated from few doses,"PRKD2; compound concentrations: 100 nM and 1000 nM (sheet 'Samples'), CATDS: 0.111650130871897",0.671 µM
Cc1cc(NC(=O)c2cccc(NC(=O)/C=C/CN(C)C)c2)ccc1Nc1nccc(-c2cccnc2)n1 [JNK-IN-7],potency estimated from few doses,CDKL5; [1],0.958 µM
Nc1nccc(-c2ccc3c(N)n[nH]c3c2)n1 [GSK1034945A],potency estimated from few doses,DYRK1A; [1],0.117 µM
same,potency estimated from few doses,MARK4; [1],1.79 µM
same,potency estimated from few doses,MYLK3; [1],0.0655 µM
same,potency estimated from few doses,PRKD2; [1],2.03 µM
same,potency estimated from few doses,STK10,1.12 µM
O=C1N=C(NCc2ccccc2Br)S/C1=C\c1ccc2ncccc2c1 [RO4506918-000],potency estimated from few doses,"DYRK1A; compound concentrations: 100 nM and 1000 nM (sheet 'Samples'), CATDS: 8.9156542240232201E-2",0.912 µM
CCn1c(-c2nonc2N)nc2cncc(Br)c21 [SB-738004],potency estimated from few doses,DYRK1A; [1],0.717 µM
same,potency estimated from few doses,PRKCD,0.649 µM
same,potency estimated from few doses,PRKCQ,2.39 µM
O=C1N=C(N[C@@H](CO)Cc2ccccc2)S/C1=C\c1ccc2ncccc2c1 [RO4509200-000],potency estimated from few doses,"CDKL5; compound concentrations: 100 nM and 1000 nM (sheet 'Samples'), CATDS: 0.117206813575506",0.975 µM
same,potency estimated from few doses,"DYRK1A; compound concentrations: 100 nM and 1000 nM (sheet 'Samples'), CATDS: 0.168916103718072",0.44 µM
NS(=O)(=O)c1ccc(N/N=C2\C(=O)Nc3ccc(-c4cnco4)cc32)cc1 [GW276655_KCGS],potency estimated from few doses,MYLK3; [1],0.988 µM
CC(C)(CO)CNC(=O)c1ccc2c(c1)/C(=N/Nc1ccc(S(N)(=O)=O)cc1)C(=O)N2 [GW301784X],potency estimated from few doses,CDKL5; [1],0.172 µM
Cl.Nc1nc(-c2ccc3c(c2)C(=Cc2cc(Br)c(O)c(Br)c2)C(=O)N3)cs1 [GW407323A],potency estimated from few doses,"CDKL5; compound concentrations: 100 nM and 1000 nM (sheet 'Samples'), CATDS: 9.5267986760985093E-2",0.0737 µM
same,potency estimated from few doses,"DYRK1A; compound concentrations: 100 nM and 1000 nM (sheet 'Samples'), CATDS: 7.6450134498411204E-2",0.11 µM
same,potency estimated from few doses,"MARK4; compound concentrations: 100 nM and 1000 nM (sheet 'Samples'), CATDS: 2.9036597376729201E-2",1.63 µM
same,potency estimated from few doses,"MYLK3; compound concentrations: 100 nM and 1000 nM (sheet 'Samples'), CATDS: 0.25523575381679198",0.0172 µM
same,potency estimated from few doses,"PRKD2; compound concentrations: 100 nM and 1000 nM (sheet 'Samples'), CATDS: 3.4430997277348899E-2",0.812 µM
same,potency estimated from few doses,"PRKD3; compound concentrations: 100 nM and 1000 nM (sheet 'Samples'), CATDS: 3.1520603000909302E-2",1.13 µM
Cn1cc(C2=C(c3c(S(C)=O)n(C)c4ccccc34)C(=O)NC2=O)c2ccccc21 (stereo not shown) [RO0317379-000],potency estimated from few doses,"CDKL5; compound concentrations: 100 nM and 1000 nM (sheet 'Samples'), CATDS: 0.106131192264054",1.6 µM
COc1cc2ncn(-c3cc(OCc4ccccc4S(C)(=O)=O)c(C#N)s3)c2cc1OC [GSK319347A],potency estimated from few doses,"MYLK3; compound concentrations: 100 nM and 1000 nM (sheet 'Samples'), CATDS: 9.2768404511317695E-2",1.19 µM
same,potency estimated from few doses,PLK4; CATDS: 8.6919710650877405E-2,1.39 µM
Cc1occc1-c1nc(N)c(OC[C@@H](N)Cc2c[nH]c3ccccc23)cc1-c1cc2c(C)n[nH]c2cn1 [GSK1660450B],potency estimated from few doses,DYRK1A; [1],1.79 µM
same,potency estimated from few doses,MARK4; [1],1.11 µM
same,potency estimated from few doses,PRKCD,0.00862 µM
same,potency estimated from few doses,PRKD2; [1],0.386 µM
same,potency estimated from few doses,PRKD3; [1],0.17 µM
same,potency estimated from few doses,RPS6KA6; [1],0.0191 µM
NS(=O)(=O)c1ccc(NC=C2C(=O)Nc3ccc4ncsc4c32)cc1 [GW589933X],potency estimated from few doses,"CDKL5; compound concentrations: 100 nM and 1000 nM (sheet 'Samples'), CATDS: 7.9596409580243901E-2",0.0524 µM
same,potency estimated from few doses,"LATS1; compound concentrations: 100 nM and 1000 nM (sheet 'Samples'), CATDS: 1.9733333265128199E-2",1.02 µM
same,potency estimated from few doses,"MYLK3; compound concentrations: 100 nM and 1000 nM (sheet 'Samples'), CATDS: 0.127483608454634",0.0237 µM
same,potency estimated from few doses,"PRKD2; compound concentrations: 100 nM and 1000 nM (sheet 'Samples'), CATDS: 1.78038958195245E-2",1.46 µM
same,potency estimated from few doses,"PRKD3; compound concentrations: 100 nM and 1000 nM (sheet 'Samples'), CATDS: 1.69814633200863E-2",1.76 µM
NS(=O)(=O)c1ccc(N/N=C2\C(=O)Nc3ccc4ncccc4c32)cc1 [GW305178X],potency estimated from few doses,"CDKL5; compound concentrations: 100 nM and 1000 nM (sheet 'Samples'), CATDS: 5.21381649539812E-2",0.867 µM
